High-throughput results (PubChem)
The list is not random: actives were taken first. Their share in the collection is about 6.2%.
Mot1-301 SUMO: yeast Mot1-301 growth rescue at high temperature, primary screen, SUMOylation pathway inhibitor project, S. cerevisiae, ATP luminescence, 38.5C | S. cerevisiae Mot1-301 growth rescue; percent above DMSO median, 100 means doubled | growth rescue, % at 18.8 µM | actives 1% (n = 320,000) | AID 2716, 2010;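 active = every valid replicate shows activation above 250% relative to neutral control wells; inactive = the rest, any valid replicate at or below 250%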;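 also: OY570 slx delta 5 strain wells were the positive control but not used for scaling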
H9c2 protect: cardioprotection against H2O2-induced cell death, primary screen, uHTS, H9c2 cells, ATPLite luminescence | H9c2 cardiomyocytes, H2O2 injury protection, 2 h | actives 0.63% (n = 360,000) | protection from H2O2 cell death, % at 20 µM;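 active = compounds giving at least 50% protection of heart cells from peroxide-induced death in the single-dose screen, raw or plate-pattern-corrected value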;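 also: 0% = DMSO wells with peroxide and 100% = DMSO wells without peroxide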
AHR activator: AHR activators, primary screen, cell-based, luminescence, luciferase reporter, human; Aryl hydrocarbon receptor (Homo sapiens), P35869; AHR-responsive luciferase reporter cells; actives 2.5% (n = 320,000); activation, % at 5 µM; in the data active = activation above about 47%;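 also: 0% = vehicle wells and 100% = reference agonist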
AI-2 QS modul: Vibrio harveyi AI-2 quorum sensing modulators, primary screen, JMH597 strain, luminescence/OD600 ratio; AID 2094, 2009; actives 0.4% (n = 300,000); Vibrio harveyi JMH597 AI-2 luminescence/OD600 ratio, 9 h; active compounds read low; strain lacks LuxN and CqsS sensors; 0 = neutral-control median; activity change, % at 7.5 µM; in the data active = activity change below about -75%, passing the limit was not always enough;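 also: luminescence divided by OD600 gain over 9 h not by final OD600 alone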
GRIN3A LBD mod: binders of NR3A ligand-binding domain, primary screen, biophysical, differential scanning fluorimetry, uHTS; NR3A LBD differential scanning fluorimetry, Tm shift; 0% = protein alone, 100% = glycine-bound protein; Glutamate receptor ionotropic, NMDA 3A (GRIN3A) ligand-binding domain; actives 2.5% (n = 340,000); Tm shift relative to glycine control, % at 25 µM;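 active = melting temperature shift of at least 10% of the positive control shift, at one fixed dose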
NTR1 ag: agonists of human NTR1, primary screen, imaging, U2OS cells, beta-arrestin-GFP, high content. Neurotensin receptor type 1 (Homo sapiens), P30989. NTR1-U2OS beta-arrestin-GFP spot imaging, agonist mode. activation, % at 20 µM. actives 0.17% (n = 330,000). AID 493036, 2011;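 active = activation at or above 40% of the spot to cytoplasm intensity ratio, with at least 20 cells analyzed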;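 also: 0% = DMSO without peptide and 100% = 100 nM NTR1 peptide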
Target sequence (P30989 whole entry, looked up): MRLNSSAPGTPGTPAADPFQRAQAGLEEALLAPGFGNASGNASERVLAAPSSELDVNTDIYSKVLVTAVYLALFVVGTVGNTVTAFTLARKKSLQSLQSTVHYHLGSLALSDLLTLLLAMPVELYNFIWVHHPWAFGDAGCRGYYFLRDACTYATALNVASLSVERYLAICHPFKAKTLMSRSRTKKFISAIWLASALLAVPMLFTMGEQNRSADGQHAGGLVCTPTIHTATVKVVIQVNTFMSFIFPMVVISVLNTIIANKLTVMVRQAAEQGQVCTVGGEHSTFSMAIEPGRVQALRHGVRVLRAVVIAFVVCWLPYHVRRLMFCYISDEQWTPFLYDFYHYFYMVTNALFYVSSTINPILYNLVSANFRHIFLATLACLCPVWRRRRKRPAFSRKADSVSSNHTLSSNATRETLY
* marks the source's active call; other numbers are inactive results.

How did Cc1nn(Cc2c(F)c(F)c(F)c(F)c2F)c(C)c1NC(=O)c1cccc(COc2ccc(Cl)cc2)c1 do in these assays?
Mot1-301 SUMO: -8; H9c2 protect: -1; AHR activator: -4; AI-2 QS modul: 20; GRIN3A LBD mod: -1; NTR1 ag: 2

What do the screens show for `CN1CC=C2C(C#N)=C(N)C(C#N)(C#N)C(CCc3ccccc3)C2C1` (stereo not drawn)?
Mot1-301 SUMO: 162; H9c2 protect: 12; AHR activator: 56*; AI-2 QS modul: 9; GRIN3A LBD mod: 0; NTR1 ag: -4

Results for C/C(=N\NC(=O)Cc1ccc(Cl)cc1)c1ccccc1O ?
Mot1-301 SUMO: 18; H9c2 protect: 39; AHR activator: 1; AI-2 QS modul: -24; GRIN3A LBD mod: -7; NTR1 ag: 1

Results for CN1/C(=C\C=O)C(C)(C)c2ccccc21 ?
Mot1-301 SUMO: -4; H9c2 protect: -23; AHR activator: 64*; AI-2 QS modul: 26; GRIN3A LBD mod: -2; NTR1 ag: 0

How did O=C(CNC(=O)Cc1ccccc1)NCC(=O)OCC(=O)c1cccc2ccccc12 do in these assays?
Mot1-301 SUMO: 4; H9c2 protect: 8; AHR activator: -1; AI-2 QS modul: 21; GRIN3A LBD mod: 12*; NTR1 ag: -2

What do the screens show for `COc1cc(Cl)cc(C(c2c(C(=O)O)[nH]c3ccccc23)c2c(C(=O)O)[nH]c3ccccc23)c1O`?
Mot1-301 SUMO: -18; H9c2 protect: 6; AHR activator: 32; AI-2 QS modul: 10; GRIN3A LBD mod: 22*

How did Cc1ccc(C)c(NC(=O)c2cc(-c3cc(C)c(C)cc3O)n[nH]2)c1 do in these assays?
Mot1-301 SUMO: 47; H9c2 protect: -2; AHR activator: -5; AI-2 QS modul: 2; GRIN3A LBD mod: 28*; NTR1 ag: 4

Results for CCOC(=O)c1sc(NCc2ccco2)c(-c2nc3ccccc3s2)c1N ?
Mot1-301 SUMO: -4; H9c2 protect: -4; AHR activator: 62*; AI-2 QS modul: 18; GRIN3A LBD mod: 0; NTR1 ag: 12

How did Cc1cc(C)c(C)c(OCCCn2ccnc2)c1 do in these assays?
Mot1-301 SUMO: 257; H9c2 protect: 0; AHR activator: 58*; AI-2 QS modul: 20; GRIN3A LBD mod: -1; NTR1 ag: 2

What do the screens show for `O=C(CC1C(=O)N(c2ccc(Cl)cc2)C(=S)N1CCc1ccncc1)Nc1ccc(F)cc1` (stereo not drawn)?
Mot1-301 SUMO: 157; H9c2 protect: -11; AHR activator: 3; AI-2 QS modul: 5; GRIN3A LBD mod: 29*; NTR1 ag: 7

How did CC(C)(C)c1nc(SCC(=O)NNC(=O)c2ccccc2)c2ccccc2n1 do in these assays?
Mot1-301 SUMO: -10; H9c2 protect: -1; AHR activator: -1; AI-2 QS modul: 7; GRIN3A LBD mod: 0; NTR1 ag: 0

What do the screens show for `C=CCOc1c(Br)cc(CNn2c(C)n[nH]c2=S)cc1OC`?
Mot1-301 SUMO: -6; H9c2 protect: 6; AHR activator: 48*; AI-2 QS modul: 13; GRIN3A LBD mod: 2; NTR1 ag: 0

How did O=C(CSc1cn[nH]n1)Nc1ccccc1C(=O)O do in these assays?
Mot1-301 SUMO: 166; H9c2 protect: 0; AHR activator: 0; AI-2 QS modul: 10; GRIN3A LBD mod: 2; NTR1 ag: -1

Results for O=C(CSc1nc2ccccc2c(=O)[nH]1)c1cccs1 ?
Mot1-301 SUMO: -4; H9c2 protect: 33; AHR activator: 6; AI-2 QS modul: 33; GRIN3A LBD mod: 0; NTR1 ag: -2

How did CCOc1cc(C(=O)OC(C(=O)NC(=O)NC)c2ccccc2)ccc1OCC(=O)N1CCOCC1 (stereo not drawn) do in these assays?
Mot1-301 SUMO: 39; H9c2 protect: -1; AHR activator: 2; GRIN3A LBD mod: -2; NTR1 ag: 1

How did CCOC(=O)c1c(C)nc2c3ccccc3ccn12 do in these assays?
Mot1-301 SUMO: -15; H9c2 protect: -16; AHR activator: 75*; AI-2 QS modul: 7; GRIN3A LBD mod: 6; NTR1 ag: 4

What do the screens show for `O=C(O)c1cccc(N2C(=O)c3ccc4c5c(ccc(c35)C2=O)C(=O)N(c2cccc(C(=O)O)c2)C4=O)c1`?
Mot1-301 SUMO: 12; H9c2 protect: 6; AHR activator: -1; AI-2 QS modul: 17; GRIN3A LBD mod: -1; NTR1 ag: 1

Results for O=C(c1ccco1)N1CCN(c2ncnc3c2[nH]c2ccc(Cl)cc23)CC1 ?
Mot1-301 SUMO: 451; AHR activator: 81*; AI-2 QS modul: -56; NTR1 ag: 0

What do the screens show for `COc1ccc2[nH]c3c(c2c1)CCN1C(=O)C(CC(=O)NCCC2=CCCCC2)C[C@H](C(=O)N2CCOCC2)[C@@]31C` (stereo partly drawn)?
H9c2 protect: 12; GRIN3A LBD mod: 0; NTR1 ag: 3

What do the screens show for `c1ccc2c(c1)[nH]c1c3ccccc3sc21`?
Mot1-301 SUMO: 178; H9c2 protect: -11; AHR activator: 39; AI-2 QS modul: 15; GRIN3A LBD mod: 24*; NTR1 ag: 4

How did O=C(Nc1ccc(Cl)c(Cl)c1)Nc1cc(C(=O)NC2CC2)ccc1Cl do in these assays?
Mot1-301 SUMO: -8; AHR activator: 74*; AI-2 QS modul: 5; NTR1 ag: 7

How did COCCNC(=O)C1(C)CCCN(Cc2cn(C)c3ccccc23)C1 (stereo not drawn) do in these assays?
H9c2 protect: -3

What do the screens show for `CNC(=O)c1cc(Nc2nnc(C)c3ccccc23)ccc1OC`?
Mot1-301 SUMO: 20; H9c2 protect: 6; AHR activator: 59*; AI-2 QS modul: 12; GRIN3A LBD mod: 0; NTR1 ag: -1

What do the screens show for `OCC1OC2C(NC(=S)N2c2ccccc2)C(O)C1O` (stereo not drawn)?
H9c2 protect: 4; GRIN3A LBD mod: 0

Results for Cc1cccc(N2C(=O)CC(Cn3nc(C)cc3C)C2=O)c1 (stereo not drawn) ?
Mot1-301 SUMO: -4; H9c2 protect: 17; AHR activator: -1; AI-2 QS modul: -9; GRIN3A LBD mod: 1; NTR1 ag: 0

Results for Cc1ccc(C(C)C)c(OCC(=O)NNC(=O)Cn2[nH]c(=O)c3ccccc3c2=O)c1 ?
Mot1-301 SUMO: 4; H9c2 protect: 70*; AHR activator: 5; GRIN3A LBD mod: 0; NTR1 ag: 5

What do the screens show for `O=c1oc2ccccc2cc1-c1ccccc1`?
Mot1-301 SUMO: 16; H9c2 protect: -5; AHR activator: -4; AI-2 QS modul: 0; GRIN3A LBD mod: 0; NTR1 ag: -1
